Source: PubChem (National Center for Advancing Translational Sciences (NCATS))
Gal4-VP16 FLuc = counter-screen for ROR gamma inhibitors: Gal4-VP16 reporter. 310,000 tested, 3.5% active. Potency, µM (highest dose often 53.6 µM), for inactives: at the top dose activity, negative = inhibition, usual class: inhibitors. Drosophila S2 Gal4-VP16 UAS-luciferase, luminescence, 20 h;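 further: Gal4-VP16 expression switched on by copper sulfate through the metallothionein promoter; potency means the concentration at half of the fitted maximal effect; nearly all actives have a fitted effect of over 50% in size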
RORgamma inh = blocks mouse ROR gamma transcriptional activity. P51450. Drosophila S2 Gal4-RORgamma UAS-luciferase reporter, 20 h. Potency, µM (highest dose often 53.6 µM), inactives show at the top dose activity change, negative = inhibition, actives largely listed as inhibitors. 310,000 tested, 5.4% active; further: potency means the concentration at half of the fitted maximal effect; nearly all actives have a fitted effect of over 60% in size
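Drosophila Schneider cells stably carrying a metallothionein-driven Gal4 DBD–ROR gamma fusion and a UAS-Photinus luciferase reporter were exposed to compound for 1 hr, then induced with copper sulfate (700 uM final) for 20 hr at ambient temperature before luminescence reading.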
Six1-Eya2 blk = blocks human Six1 binding to Eya2 | AlphaScreen GST-Six1/His-Eya2 binding, biochemical; stronger effect = lower value | 360,000 tested, 0.56% active | Q15475+O00167 | activity change, % (concentration not given with the values); in the data active means activity change below about -65%; inconclusive means mostly about -30% to -63%
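AlphaScreen with GST-Six1 and His-Eya2 (5X mix: 250 nM and 500 nM), glutathione donor and nickel acceptor beads; buffer 50 mM Tris pH 8.0, 300 mM NaCl, 1 mM TCEP; 1 h at 37 C in the dark.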
PKM2 act = increases activity of human pyruvate kinase M2; P14618; purified PKM2, Kinase-Glo ATP luminescence, activation; response scale: 0% is enzyme alone, no compound; Potency, µM (series often up to 57.5 µM), inactives show at the highest dose activation, actives largely listed as activators; 260,000 tested, 0.34% active; AID 1631; further: potency means the concentration at half of the fitted maximal effect; nearly all actives have a fitted effect of over 55% in size
Target sequence (P14618 whole entry, looked up): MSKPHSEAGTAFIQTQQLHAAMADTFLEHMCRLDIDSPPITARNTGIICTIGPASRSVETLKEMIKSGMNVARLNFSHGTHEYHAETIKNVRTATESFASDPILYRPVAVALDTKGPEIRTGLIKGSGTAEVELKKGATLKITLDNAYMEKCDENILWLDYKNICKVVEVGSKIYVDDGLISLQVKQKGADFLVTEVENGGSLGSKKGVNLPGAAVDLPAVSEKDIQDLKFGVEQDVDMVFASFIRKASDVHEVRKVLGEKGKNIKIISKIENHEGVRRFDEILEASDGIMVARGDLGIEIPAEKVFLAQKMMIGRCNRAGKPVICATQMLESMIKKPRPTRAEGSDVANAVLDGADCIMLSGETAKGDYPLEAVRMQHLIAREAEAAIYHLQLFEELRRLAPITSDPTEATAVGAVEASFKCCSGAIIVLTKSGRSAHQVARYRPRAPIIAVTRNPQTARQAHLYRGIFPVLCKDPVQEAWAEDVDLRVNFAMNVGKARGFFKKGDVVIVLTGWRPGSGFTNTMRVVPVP
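ATP formation by purified human PK-M2, quantified via coupled luciferase luminescence after 1 h at room temperature with 0.1 mM ADP and 0.5 mM PEP final.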
CtBP-E1A inh = blocks the CtBP interaction with E1A; AlphaScreen GST-E1A/His-CtBP binding, 1536-well; stronger effect = lower value; activity change, % (no concentration beside the values); 340,000 tested, 0.49% active; AID 651724; in the data active means activity change below about -65%; inconclusive means mostly about -30% to -63%
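Steps: dispense buffer (Tris pH 8.0, NaCl 300 mM, TCEP 1 mM, BSA, Tween 20); add 5X protein mix (GST-E1A, His-CtBP, 125 nM each); pin 23 nL compound; 2 h at 37 °C, dark; add 5X beads (50 ug/mL); 1 h; read.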
* marks the source's active call; other numbers are inactive results; ? = inconclusive; . = no result given; [ ] = another dose, or the depositor's remark. In the library only some 5.6% were active in any assay of this set; here they are far more common. Unless noted, the call rests on the fitted dose curve; in most records, active means well fitted curve in the direction sought with a large enough effect; inconclusive means small, poorly fitted or top-dose-only effect, or another doubt; inactive means no such curve, though single readings can be large; an effect the other way counts as inactive or inconclusive. On the % scale 0 is the no-effect control and ±100 the full control effect.

SMILES | Gal4-VP16 FLuc | RORgamma inh | Six1-Eya2 blk | PKM2 act | CtBP-E1A inh
CCc1cccc(NC(=S)N(CCCN2CCOCC2)C(C)c2cc3cccc(OC)c3o2)c1 (stereo not drawn) | ? | 11µM* | -7 | 3% | -6
NC(=O)[C@@H]1CCCN1C(=O)c1ccc2nc(Cc3cccc(Cl)c3)oc2c1 | -2% | -1% | 11 | -9% | 4
CC(C)CNC(=S)NNC(=O)c1csc2c1CCCC2 | ? | 7.1µM* | -2 | 4% | 3
Cc1cccc(-n2ncc3c(N(C)C4CCCCC4)ncnc32)c1 | 0.89µM* | ? | 3 | -12% | 3
CCCCNC(=S)N(C)/N=C/c1ccc(F)cc1 | ? | 11µM* | 9 | -3% | 24
Cc1ccccc1NC1=C/C(=N\S(=O)(=O)c2ccc(C(=O)O)cc2)c2ccccc2C1=O | ? | ? | -23 | . | ?
O=c1c(O)c(-c2cccs2)oc2ccc(Cl)cc12 | ? | 11µM* | 7 | -2% | -2
CC(=O)N1CCn2c3c(c4cc(C)ccc42)CCCC31 (stereo not drawn) | -6% | 15% | -14 | -4% | .
C/C(=N\NC(=O)c1ccoc1C)c1ccc(Br)s1 | 11µM* | 6.3µM* | 1 | 0% | 0
CN(CC(=O)Nc1cccc(F)c1)C(=O)CCCN1C(=O)c2cccc3cccc(c23)C1=O | . | . | ? | . | -10
Cc1cccc(N2CCN(C(=O)C3CCN(c4ncnc5c4nc4n5CCCCC4)CC3)CC2)c1C | 8.9µM* | ? | -16 | . | .
CC(=O)Oc1ccc(/C=N/NC(=S)Nc2ccccc2)cc1 | 2.5µM* | 2µM* | -25 | -1% | -4
O=C1CC(NS(=O)(=O)c2ccc(F)cc2)CN1c1ccc2c(c1)OCCO2 (stereo not drawn) | . | . | 6 | . | 4
Cc1ccc(C)c(S(=O)(=O)N2CCN(Cc3ccc(O)c4ncccc34)CC2)c1 | 3.2µM* | 2µM* | -79* | 0% | -86*
COCCNC(=S)N(CCc1c(C)[nH]c2ccc(F)cc12)Cc1cccs1 | ? | 7.9µM* | -19 | 1% | -27
CN(C)c1nc(-c2ccccn2)nnc1-c1ccccc1 | 1% | -28% | -92* | -6% | -96*
Cc1ccc(C(=O)Nc2nccs2)cc1S(=O)(=O)N1CCCCC1 | ? | 14µM* | -23 | 0% | -23
Cc1ccccc1-c1nc(-c2cccnc2)no1 | 28% | -2% | 7 | -3% | 8
CC(C)[C@H](NS(=O)(=O)c1cccc(C(F)(F)F)c1)C(=O)OCC(=O)NC(=O)NCc1ccco1 | . | . | -17 | . | -9
CCCn1c(NC(=O)c2ccc([N+](=O)[O-])o2)nc2ccccc21 | . | . | -15 | . | -3
CNC(=O)c1[nH]cnc1C(=O)Nc1ccccc1OC | 16µM* | 13µM* | -29 | 2% | -12
O=C(O)c1ccc(N/N=C/C=C/c2ccccc2)cc1 | 1.1µM* | 11µM* | 6 | 3% | -6
COc1ccc(NC(=S)NCc2cccs2)cc1OC | -11% | 13µM* | 4 | -31% | .
Fc1cccc(-c2n[nH]c(=S)n2-c2ccccc2)c1 | 7.9µM* | 8.9µM* | 3 | 0% | .
CNC(=S)N/N=C/c1c(C)nn(-c2ccc(F)cc2)c1Cl | 7.1µM* | 2.8µM* | -6 | -2% | -3
SMILES | Gal4-VP16 FLuc | RORgamma inh | Six1-Eya2 blk | PKM2 act | CtBP-E1A inh
Cc1ccc(C(=O)NCCc2cccs2)cc1 | 5.6µM* | ? | 3 | -11% | 3
O=C(NC(=S)Nc1cccc(NC(=S)NC(=O)c2ccco2)n1)c1ccco1 | 0.79µM* | 0.089µM* | ? | 1% | 16
COC(=O)N/N=C1\CCCc2ccccc21 | 1% | 20% | 13 | -4% | 8
Cc1ccc(C(=O)N/N=C2\SCC(=O)N2c2cc(C)ccc2C)cc1 | 13µM* | ? | 1 | -18% | 8
COc1ccccc1Cn1c(=S)[nH]c2ccc(F)cc2c1=O | 11µM* | 16µM* | -4 | . | 0
Cc1cccc(C(=O)Nc2nnc(-c3ccco3)o2)c1 | 0.63µM* | 0.5µM* | ? | -1% | ?
O=C(NC(C(=O)O)c1ccccc1)c1ccc(S(=O)(=O)N2CCOCC2)cc1 (stereo not drawn) | 0% | 10% | 5 | 11% | -3
C(=C\c1ccccc1)/C=N/Nc1nc(N2CCCCC2)nc(N2CCCCC2)n1 | -1% | 0.79µM* | -2 | -3% | 3
O=C(N/C(=C\c1cccc([N+](=O)[O-])c1)C(=O)N1CCOCC1)c1cccc(Br)c1 | -11% | -1% | -2 | 4% | 16
COc1ccc(CCN2C(=O)CC(NNc3ccc([N+](=O)[O-])cc3)C2=O)cc1OC (stereo not drawn) | 12% | 1% | -7 | 1% | -3
CCC(C(=O)NC(N)=O)c1ccccc1 (stereo not drawn) | -2% | 14% | . | . | .
COC(=O)c1ccc(C(=O)OC)c(NC(=S)N2CCCC(C)C2)c1 (stereo not drawn) | 7% | 7.9µM* | 14 | -1% | 0
COc1ccc(C(=O)NC(=S)NCCO)cc1Br | 1.1µM* | 0.79µM* | 0 | -6% | 13
Cc1ccc(NC(=S)Nc2ccc(Cl)c(Cl)c2)c(OC(F)F)c1 | ? | ? | -7 | -2% | -14
COc1cc(Br)cc(/C=C/c2ccc3cccc(O)c3n2)c1O | 3.2µM* | 2.5µM* | -4 | . | .
CC(=O)Oc1ccc(N(C(C)=O)S(=O)(=O)c2cccs2)c2ccccc12 | ? | 20µM* | -23 | ? | -13
CCOc1ccc(CC(=O)NNC(=S)NC)cc1 | -1% | -37% | 3 | 3% | -1
COC(=O)c1sccc1NC(=O)c1cccc(OC)c1 | ? | -10% | 14 | -2% | 16
Oc1c(Cl)cc(CN2CCCCC2)c2cccnc12 | 3.5µM* | 4.5µM* | . | . | .
COc1cccc(OCCSc2nc(N)cc(N)n2)c1 | 6.3µM* | 7.9µM* | -3 | 7% | -2
Cc1ccc(S(=O)(=O)N(CC(=O)NCc2ccc(F)cc2)C(=O)N2CCN(C)CC2)cc1 | . | . | 3 | . | 0
C(=NN=Cc1c[nH]c2ccccc12)c1c[nH]c2ccccc12 | . | . | -8 | . | -3
O=C(N/N=C(\CC(=O)c1cccs1)C(F)(F)F)c1cccnc1 | -4% | -34% | 5 | 8% | 6
CCOc1ccc(N(CC(=O)Nc2ccc(C)c(C)c2)S(C)(=O)=O)cc1 | -3% | -11% | 4 | 12%[11.5 µM] | 6
Cc1ccc(CN2CCN(Cc3cccn3-c3ccccn3)CC2CCO)o1 (stereo not drawn) | 1% | 15% | 17 | 2% | .
CC(C)(C)c1cc(NCCCn2ccnc2)n2ncc(-c3ccccc3)c2n1 | -1% | -28% | -1 | 8% | 0
O=C(CNc1cccc(S(=O)(=O)N2CCOCC2)c1)N1CCc2ccccc21 | 23% | -6% | 14 | -2% | 5
